A selection: hits, their analogues and other compounds. The true share with any hit is near 13%.
Pf growth 48h – Primary qHTS for delayed death inhibitors of the malarial parasite plastid, 48 hour incubation; P. falciparum luciferase growth in erythrocytes, 48 h; Potency, µM (series often up to 28.7 µM), for inactives: at the highest dose activity change, negative = inhibition, actives largely listed as inhibitors; hit rate 5.9% among 310,000; note: potency is the fitted concentration of half-maximal effect
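Erythrocytes infected with P. falciparum carrying an integrated firefly luciferase reporter (2% hematocrit, 0.1% parasitemia final) were exposed to compounds in RPMI 1640 with 0.5% Albumax at 37 C, 5% CO2. Growth inhibition was scored as reduced luminescence.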
Pf growth 96h – Primary qHTS for delayed death inhibitors of the malarial parasite plastid, 96 hour incubation; P. falciparum luciferase reporter growth, 96 h; Potency, µM (top dose mostly 28.7 µM), without a hit: at the highest dose activity change, negative = inhibition, actives largely listed as inhibitors; hit rate 6.9% among 320,000; AID 504834, 2011; note: potency is the fitted concentration of half-maximal effect
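Two parasite generations (96 h, 37 C, 5% CO2) of compound exposure in infected erythrocytes (0.05% parasitemia, 2% hematocrit). Luciferase-reporter P. falciparum; decreased luminescence indicates inhibited growth, aimed at apicoplast-acting delayed death.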
HCMV inh – qHTS Assay for inhibitors of the human cytomegalovirus (HCMV) | HFF cells, HCMV-luciferase reporter, 72 h; stronger effect = lower value | activity change, negative = inhibition, % at 57.5 µM | hit rate 4.5% among 410,000 | AID 1259415, 2018; in the data active = activity change below about -60%; inconclusive = no clear call, values can overlap the other calls; inactive = above about -39%
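HFF cells seeded 16 h at 37C, treated with compounds, infected with luciferase-reporter HCMV at MOI 1 PFU/cell; luciferase read at 72 h post infection, normalized to buffer-only and Salinomycin controls.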
HCV inhibitor – qHTS Assay for Inhibitors of Hepatitis C Virus (HCV); hit rate 3.4% among 340,000; AID 651820, 2012; Potency, µM (series often up to 41.8 µM), inactives show at the top dose activity change, negative = inhibition, usual class: inhibitors; Huh7.5.1 HCVcc-Cre infection, luciferase reporter, 44 h; note: potency is the fitted concentration of half-maximal effect
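Cells seeded at 1,000/well and cultured 4 h, then compounds added followed by HCVcc-Cre virus (~0.5 moi). After 44 h further culture, luciferase substrate was added, plates held 15 min at room temperature, and luminescence read for 15 sec.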
An asterisk follows results filed as active; ? = inconclusive; . = not tested or not shown; [ ] = remark or other dose. Unless noted, calls come from the whole dose curve; as a rule, active = well fitted inhibition curve with a large enough effect; inconclusive = small, poorly fitted or top-dose-only effect, or another doubt; inactive = no such curve, though single readings can be large or run the other way. % is set by controls: 0 for no effect and ±100 for the full control effect.

SMILES	Pf growth 48h	Pf growth 96h	HCMV inh	HCV inhibitor
CCOC(=O)CCc1c(C)nc(SCCCn2c(=O)[nH]c3ccccc32)c(C#N)c1C	?	-1%	-16	7%
CCOC(=O)N1CCC(NC(=O)CSCc2nc(-c3ccccc3Cl)oc2C)CC1	2%	28%	-22	-28%
O=C(NCc1ccccn1)c1ccccc1Cl	13%	.	29	2%
Fc1ccccc1-c1nc(N2CCCCC2)c2ccccc2n1	19%	?	-14	0%
Cc1ccc(C(=O)c2ccccc2C(=O)OCC(=O)NCCc2ccccc2)cc1	-6%	-15%	-67*	-28%
CN(/N=C/c1ccc(O)cc1O)c1ncc(C(F)(F)F)cc1Cl	41%	-2%	-74*	-28%
Cc1ccc(-c2nnn(CC(=O)Nc3ccc(S(=O)(=O)N4CCC(C)CC4)cc3)n2)cc1	-13%	?	-75*	?
O=C(Nc1ccccc1)N1CCc2scc[n+]2-c2ccccc21	-2%	4%	-67*	?
CCCc1nc(NCC2CCCO2)c2nnn(Cc3ccccc3)c2n1 (stereo unspecified)	15µM*	23%	-18	-2%
CCCS(=O)(=O)NCc1ccc2c(c1)cc(C)n2C	5%	26%	-15	7%
CCN1C(=O)[C@H]2[C@@H](c3ccc(-c4ccc(F)cc4)cc3)N[C@@](CC(C)C)(C(=O)OC)[C@H]2C1=O	10µM*	5.2µM*	3	?
O=C(CCc1ccc(S(=O)(=O)N2CCOCC2)cc1)N/N=C/c1ccc(F)cc1F	?	?	1	31%
Oc1ccc(C=NNc2nc3ccccc3s2)c(O)c1	.	.	-63*	?
O=C(Cc1ccccc1)N1CCN(S(=O)(=O)c2cccc([N+](=O)[O-])c2)CC1	1%	25%	-31	8%
Cc1ccc(-n2ncc3c(=O)n(-c4ccc(C)c(C)c4)c(C)nc32)cc1	-19%	107%	?	-5%
CC(=O)c1ccc(NC(=O)C2CCN(c3nnc(C)c4c(C)n(-c5ccccc5)nc34)CC2)cc1	.	.	0	.
Cc1cc(NC(=O)c2ccccc2)ccc1NC(=O)c1ccccc1Cl	1%	-6%	39	-7%
CCc1c(C(=O)Nc2ccccc2C(N)=O)csc1C	33%	242%	66	-7%
CC1CCN(S(=O)(=O)c2ccc(NC(=O)c3ccco3)cc2)CC1	3.7µM*	10%	-30	-8%
CCCCc1nn2c(=O)cc(COC(=O)CNC(=O)c3ccccc3C)nc2s1	.	.	-2	.
O=C(c1cc2nc(-c3cccs3)cc(C(F)(F)Cl)n2n1)N1CCCc2ccccc21	?	?	-87*	7.1µM*
CCC(C)(C)C(=O)Nc1cc([N+](=O)[O-])ccc1F	-15%	-21%	-18	-3%
COc1ccc(NC2=C(c3ccc(OC)cc3)C(=O)c3ccccc32)cc1	0.66µM*	?	-36	3%
CCCNC(=O)Cn1c2ccccc2c2nc(=O)cc(C)n21	.	8.3µM*	27	23%
CCC[C@H]1[C@@H](NC(=O)Nc2ccc(C(C)C)cc2)CC[C@@]23CCCN2C(=O)CCC[C@@H]13	.	.	10	.
SMILES	Pf growth 48h	Pf growth 96h	HCMV inh	HCV inhibitor
O=C(c1ccccc1)N1CCN(C2c3cccc4cccc(c34)C2NS(=O)(=O)c2ccccc2)CC1 (stereo unspecified)	6.6µM*	4.1µM*	-25	?
CC(C)Oc1ccc(/C(O)=C2/C(=O)C(=O)N(CCCn3ccnc3)C2c2cccnc2)cc1 (stereo unspecified)	-13%	152%	-33	0%
O=S1(=O)C=C(Sc2nc3cc(Cl)ccc3o2)c2ccccc21	?	19%	.	7.9µM*
CC(C)c1ccc(NC(=O)CSC2=Nc3ccccc3C3=NC(CCC(=O)NCc4ccco4)C(=O)N23)cc1 (stereo unspecified)	.	.	14	.
COc1cccc(/C=N/NC(=O)c2c(C)nc3ccc(Cl)cn23)c1O	9.3µM*	2%	-99*	2.5µM*
O=S(=O)(c1ccc(Oc2ccc(S(=O)(=O)N3CCOCC3)cc2)cc1)N1CCOCC1	-12%	?	-66*	?
Cc1sc2nc[nH]c(=O)c2c1-c1ccc(Cl)cc1	10%	?	-74*	-12%
COc1ccc(-c2coc3c(C(=O)Nc4cc(OC)c(OC)c(OC)c4)cccc23)c(C)c1	.	.	-65*	.
COCCN1CCC(CNCc2cn[nH]c2-c2ccc(C)c(C)c2)C1 (stereo unspecified)	?	-8%	30	?
CC(=O)Nc1cc2c(cc1C(=O)c1ccc(C)cc1)OCCO2	1%	-6%	41	-11%
CCOc1ccc(NC(=O)CN2C(=O)C3(SCC(=O)N3c3ccc(F)cc3)c3ccccc32)cc1 (stereo unspecified)	.	.	-25	.
O=Nc1c(O)c2ccccc2c2ccccc12	.	.	-98*	?
COc1cccc(N=Nc2ccc3cccnc3c2O)c1	.	?	-100*	2µM*
COc1ccc(N(C(=O)/C=C\C(=O)Nc2ccc(Cl)cc2)C(C(=O)NCc2ccco2)c2ccc(C)cc2)cc1 (stereo unspecified)	.	.	-40	.
CCN(CC)S(=O)(=O)c1ccc(C)c(NC(=O)CNc2cccc(S(=O)(=O)N3CCCC3)c2)c1	12µM*	-17%	?	10µM*
COc1cc(C)c(S(=O)(=O)n2ccc(C)n2)cc1C	.	15µM*	2	-10%
Cc1nc(-c2ccc(Cl)cc2)sc1CCNC(=O)c1ccco1	.	.	68	.
CCc1ccc(S(=O)(=O)Nc2ccc3oc(C)c(C(=O)OCCOC)c3c2)cc1	.	.	1	.
CSc1nc(SCC(=O)NC(c2ccccc2)c2ccccc2)c2c3c(sc2n1)CN(C)CC3	7.4µM*	2.9µM*	-29	1.8µM*
CC(=O)Nc1ccc(N2CCN(Cc3ccccc3)CC2)cc1	-1%[0.00184 µM]	-2%	.	3%
Cc1ccccc1OCC(O)Cn1c(NCc2ccco2)nc2c1c(=O)n(C)c(=O)n2C (stereo unspecified)	15µM*	?	0	?
CCOc1ccc(C(=O)Nc2ccc(-c3nc4ccccc4[nH]3)cc2)cc1[N+](=O)[O-]	1.9µM*	-18%	11	?
O=S(=O)(Nc1cccc(-c2ccc(N3CCOCC3)nn2)c1)c1ccccc1C(F)(F)F	.	.	49	.
Cc1ccc(C(=O)NC2CCCC2)cc1S(=O)(=O)N1CCCCC1	-30%	28%	5	?

Screens from PubChem.
